Compound activity deposited in PubChem by The Scripps Research Institute Molecular Screening Center.
TCR-CD3 inh: inhibitors of human TCR-CD3 interaction; TAMRA-labeled TCR probe fluorescence, biochemical; inhibition, % at 9.4 µM; 360,000 compounds, 0.37% hits; in the data active means inhibition above about 19%;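 further: recombinant mutant TCR 2C K166C tagged with TAMRA read by polarization; 0% = receptor in buffer alone and 100% = receptor with positive control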
pPAFAH FP inh: inhibitors of human plasma PAF acetylhydrolase (pPAFAH); Q13093; recombinant pPAFAH, FP-rhodamine probe fluorescence polarization; inhibition, % at 3.39 µM; 330,000 compounds, 1.5% hits; AID 463082;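 active means inhibition above the mean inhibition across the screen plus 3 SD, cut at about 25% in these data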;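 further: inhibitors block binding of the rhodamine activity-based probe so polarization drops; 0% = enzyme with DMSO and 100% = wells lacking pPAFAH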
Target sequence (Q13093 whole entry, looked up): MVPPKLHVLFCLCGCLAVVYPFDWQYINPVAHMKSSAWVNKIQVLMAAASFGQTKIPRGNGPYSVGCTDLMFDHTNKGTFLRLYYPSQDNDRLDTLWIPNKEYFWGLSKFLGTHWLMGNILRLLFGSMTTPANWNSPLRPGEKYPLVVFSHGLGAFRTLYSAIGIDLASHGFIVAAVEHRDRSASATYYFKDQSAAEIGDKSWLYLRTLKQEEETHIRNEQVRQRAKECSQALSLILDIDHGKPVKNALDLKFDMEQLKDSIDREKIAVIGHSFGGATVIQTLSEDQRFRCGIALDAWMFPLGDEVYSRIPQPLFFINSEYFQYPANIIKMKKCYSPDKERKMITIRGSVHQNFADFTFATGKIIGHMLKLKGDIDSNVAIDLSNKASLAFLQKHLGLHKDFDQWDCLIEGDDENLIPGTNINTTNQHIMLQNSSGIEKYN
PAFAH2 FP inh: inhibitors of human PAFAH2 | Q99487 | recombinant PAFAH2, FP-rhodamine activity probe, fluorescence polarization | inhibition, % at 3.39 µM | 340,000 compounds, 0.99% hits;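 active means inhibition above the mean over all tested compounds plus 3 SD, cut at about 30% in these data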;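 further: inhibitors block probe labeling of enzyme so polarization drops; 0% = enzyme with DMSO and 100% = wells lacking PAFAH2 protein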
PAFAH1B3 inh: inhibitors of human PAFAH1B3; recombinant PAFAH1B3, FP-rhodamine probe, fluorescence polarization; Q15102; inhibition, % at 3.39 µM; 340,000 compounds, 0.28% hits; AID 492972;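 active means inhibition above the screen-wide average of all tested compounds plus 3 SD, cut at about 25% in these data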;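 further: 0% = enzyme with DMSO only and 100% = wells lacking PAFAH1B3 protein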
PAFAH1B2 inh: inhibitors of human PAFAH1B2. recombinant PAFAH1B2, FP-rhodamine activity probe, fluorescence polarization. inhibition, % at 3.39 µM. 340,000 compounds, 1.2% hits;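 active means inhibition above the mean of all tested compounds plus 3 SD, cut at about 24% in these data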;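 further: 0% = enzyme with DMSO and 100% = wells lacking PAFAH1B2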
PAFAH1B3 conf FP: confirmation of human PAFAH1B3 inhibitors; shares compounds with PAFAH1B3 inh; recombinant PAFAH1B3, FP-Rh activity-based probe, fluorescence polarization; inhibition, % at 3.39 µM; 390 compounds, 30% hits; AID 493032;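 active means average inhibition over triplicate runs above the hit cutoff set in the earlier primary screen, cut at about 25% in these data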;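 further: 0% = enzyme with DMSO and 100% = wells lacking PAFAH1B3 protein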
Numbers without * were called inactive; nt = no result given. An excerpt weighted towards active compounds, which were near 2.7% of everything screened.

SMILES	TCR-CD3 inh	pPAFAH FP inh	PAFAH2 FP inh	PAFAH1B3 inh	PAFAH1B2 inh	PAFAH1B3 conf FP
O=C(OCn1nnc2ccccc2c1=O)c1cccnc1	2	4	5	0	-3	nt
COc1ccc2nc(NNC(=O)c3cc(=O)c4ccccc4o3)sc2c1	-1	24	11	29*	3	23
Cc1ccc(C2=NOC(=O)/C2=C\C=C\c2ccccc2)cc1	5	nt	16	36*	12	29*
CCCOc1cc2c(C#N)c(N3CCCC3)nc(N)c2c(N)n1	-1	7	15	28*	10	15
Cc1cc(NC2=CC(=O)C(=O)c3ccccc32)no1	0	nt	20	33*	11	34*
C[C@H](CO)N1C[C@H](C)[C@@H](CN(C)C(=O)Nc2ccc3c(c2)OCO3)Oc2ccc(NS(=O)(=O)c3ccccc3)cc2C1=O	2	19	13	1	9	nt
O=C(NC1=C(Nc2ccc(F)cc2)C(=O)c2ccccc2C1=O)c1ccc(Cl)cc1	6	5	5	26*	13	9
COc1cc2sc3cc(NCCCN4CCOCC4)ccc3c(=O)c2cc1OC	1	8	11	28*	5	11
O=c1[nH]c(Nc2ccccc2)cc2ccccc12	-4	-6	2	31*	8	18
C/C(=N\NC(=S)Nc1ccc(F)cc1)C1CC1	2	2	1	26*	7	10
C=CCC(C#N)(c1ccc(OC)c(OC)c1)c1cnccn1 (stereo unspecified)	3	0	-2	-7	5	nt
COCCNC(=S)Nc1ccc2nsnc2c1	10	1	20	69*	19	4
S=C(Nc1ccc2nsnc2c1)NC1CCCCC1	-1	8	6	56*	15	2
CC(C(=O)N(C)C1CCS(=O)(=O)C1)N1C(=O)/C(=C/c2ccco2)SC1=S (stereo unspecified)	1	22	-8	-2	0	nt
O=C1Nc2ccc(Br)cc2C12NNc1ccccc1O2 (stereo unspecified)	9	29*	15	27*	12	15
CCCN1CCCCC(NC(=O)c2ccccc2OC)C1=O (stereo unspecified)	-3	nt	nt	nt	nt	nt
Cc1cc2cc(CNC(=O)Nc3ccccc3)ccc2n1C	9	11	4	30*	5	8
O=C1/C(=N\S(=O)(=O)c2cccs2)C([n+]2ccccc2)=C([O-])c2ccccc21	3	1	17	49*	16	35*
COc1cc([N+](=O)[O-])ccc1NC(=O)COC(=O)CCS(=O)(=O)c1ccc(C)cc1	1	6	1	5	6	nt
O=C(COC(=O)C1=COCCO1)Nc1ccccc1Oc1ccccc1	2	5	8	-2	4	nt
COc1ccc(C(=O)c2nccc3cc(OC)c(OC)cc23)cc1OC	nt	5	12	57*	10	8
C=CCC12C[C@@]3(O[C@H](c4ccc(C(F)(F)F)cc4)N=C3C[C@H](c3ccc(OC)cc3)[C@H]1C)N(Cc1ccc3c(c1)OCO3)C2=O	2	nt	nt	nt	nt	nt
CS(=O)(=O)N1CCc2cc(-c3csc(NC(=O)Cc4cccs4)n3)ccc21	0	16	-6	36*	3	5
COc1ccccc1-c1nnc2n1N=C(c1ccc(O)c(O)c1)CS2	nt	17	17	30*	7	23
Cc1ccc(S(=O)(=O)N2CCC(=O)N([C@H](COCc3ccc(Cl)cc3)C(C)C)CC2)cc1	-4	nt	nt	nt	nt	nt
SMILES	TCR-CD3 inh	pPAFAH FP inh	PAFAH2 FP inh	PAFAH1B3 inh	PAFAH1B2 inh	PAFAH1B3 conf FP
O=C(Nc1ccccc1)c1ccc(Nc2c([N+](=O)[O-])cc([N+](=O)[O-])c3ccccc23)cc1	-4	-4	11	-7	-1	nt
COc1ccccc1CCn1cnc(-c2cccc(Cl)c2)c1CC(C)C	0	nt	nt	nt	nt	nt
O=C1c2ccccc2C(=O)c2c1ccc(O)c2O	16	nt	12	30*	6	20
C[C@H](O)[C@@H]1CN2CCc3c([nH]c4ccccc34)[C@@H]2C[C@@H]1N(C)CC1CCCCC1	3	nt	nt	nt	nt	nt
COc1ccc(NC(=O)COC(=O)c2ccc3c(c2)OCCO3)cc1	-5	nt	nt	nt	nt	nt
O=c1c2cccc3c2c(nn1CN1CCOCC1)-c1ccccc1-3	nt	4	7	26*	8	36*
N#Cc1ccc(NC(=O)COC(=O)C2=COCCO2)cc1	7	5	28	4	-2	nt
O=S(=O)(c1ccc(F)cc1)N1CCCc2nc(-c3ccc(F)cc3)ccc21	3	nt	nt	nt	nt	nt
C=CC(=O)Nc1sc2c(c1C(N)=O)CCCC2	7	-3	3	32*	-1	30*
CC(C)CC(=O)Nc1ccc(S(=O)(=O)Nc2nccs2)cc1	-3	-1	6	7	-1	nt
O=C1c2cccc3c([N+](=O)[O-])ccc(c23)C(=O)N1Cc1cccnc1	-8	nt	6	47*	20	48*
C/C(=N/Nc1ccc([N+](=O)[O-])cc1)c1c[nH]c2ccccc12	-11	nt	3	36*	10	16
O=C(/C=C(\Nc1cccc(Cl)c1F)c1ccccc1)c1ccccc1	4	nt	nt	nt	nt	nt
CC(=O)N(C1=C(N2CCOCC2)C(=O)c2ccccc2C1=O)c1ccc(C(=O)O)cc1	2	-3	3	26*	5	16
CCN(CC)c1ccc(/C=N/Nc2nc3ccccc3[nH]2)c(O)c1	-3	19	6	27*	13	26*
O=C(CSc1nc2ccsc2c(=O)n1CC1CCC(C(=O)O)CC1)c1ccc(Cl)cc1 (stereo unspecified)	4	3	6	27*	16	4
O=C(CSc1ccc2c(c1)OCCO2)Nc1ccc(Cl)cn1	1	0	1	26*	6	8
O=C1C(=NO)CCc2ccccc21	4	nt	18	37*	12	23
Cc1ccc(NC(=S)NCCSc2ccc(Cl)cc2)cc1	-2	1	0	13	13	nt
O=C(O)C(Cc1ccc(OS(=O)(=O)Cc2ccccc2)cc1)NS(=O)(=O)Cc1ccccc1 (stereo unspecified)	0	nt	6	8	11	nt
Cc1ccnc(N2C(=O)c3cccc4c([N+](=O)[O-])ccc(c34)C2=O)c1	-6	11	5	31*	1	41*
CC(=O)c1ccc(NC2=C(N3CCOCC3)C(=O)c3ccccc3C2=O)cc1	-11	-8	24	31*	4	9
O=C1C(c2ccccc2)=[N+]([O-])c2ccccc21	-1	5	18	28*	5	13
C[C@@H]1CN([C@@H](C)CO)C(=O)c2cc(Br)cnc2O[C@@H]1CN(C)S(=O)(=O)c1ccc(F)cc1	0	nt	nt	nt	nt	nt
CC(C)(O)c1ccccc1CC[C@@H](SCC1(CC(=O)O)CC1)c1cccc(/C=C/c2ccc3ccc(Cl)cc3n2)c1	nt	3	-20	-14	-16	nt
COc1cc(/C=C/C(=O)CC(=O)/C=C/c2ccc(O)c(OC)c2)ccc1O	-28	12	-21	26*	12	10
O=C(O)c1ccccc1/C=N/Nc1ccc(S(=O)(=O)N2CCCC2)cc1[N+](=O)[O-]	5	9	-6	8	12	nt
Cc1ccc(C(=O)O)cc1N1C(=O)c2cccc3cc(Br)cc(c23)C1=O	6	5	2	57*	3	57*
COc1cc(NCCCNC(C)C)c2nccc(C)c2c1	9	nt	0	40*	13	13
